Bioassay records (PubChem BioAssay)
LYPLA2 inh – LYPLA2 inhibitors, primary screen, counter-screen for PME1 inhibitor project, biochemical, fluorescence polarization, FP-Rh probe ABPP. Acyl-protein thioesterase 2 (Homo sapiens), O95372. recombinant LYPLA2. inhibition, % at 5.9 µM. 0.38% of 320,000 active. AID 2177, 2009;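 active = inhibition above the screen-wide mean plus 3 SD, limit set per campaign, cut at about 26% in these data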;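 also: 0% = LYPLA2 with DMSO and 100% = wells lacking LYPLA2 enzyme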
Target sequence (O95372 whole entry, looked up): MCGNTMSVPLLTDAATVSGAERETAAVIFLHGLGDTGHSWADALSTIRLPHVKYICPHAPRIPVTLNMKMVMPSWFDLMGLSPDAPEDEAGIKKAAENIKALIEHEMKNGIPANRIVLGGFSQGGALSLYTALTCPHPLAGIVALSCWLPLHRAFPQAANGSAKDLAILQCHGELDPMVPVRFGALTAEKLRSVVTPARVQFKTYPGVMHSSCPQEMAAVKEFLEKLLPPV
LYPLA1 counter – LYPLA1 inhibitors, primary screen, counter-screen for PME1 inhibitor project, biochemical, fluorescence polarization, FP-Rh probe ABPP; Acyl-protein thioesterase 1 (Homo sapiens), O75608; recombinant LYPLA1; inhibition, % at 5.9 µM; 0.16% of 320,000 active; AID 2174, 2009;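 active = inhibition above the mean of all tested compounds plus 3 SD, set per campaign, cut at about 14% in these data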;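 also: inhibitors block serine hydrolase probe labeling of LYPLA1 so polarization falls; 0% = enzyme with DMSO and 100% = wells lacking LYPLA1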
Target sequence (O75608 whole entry, looked up): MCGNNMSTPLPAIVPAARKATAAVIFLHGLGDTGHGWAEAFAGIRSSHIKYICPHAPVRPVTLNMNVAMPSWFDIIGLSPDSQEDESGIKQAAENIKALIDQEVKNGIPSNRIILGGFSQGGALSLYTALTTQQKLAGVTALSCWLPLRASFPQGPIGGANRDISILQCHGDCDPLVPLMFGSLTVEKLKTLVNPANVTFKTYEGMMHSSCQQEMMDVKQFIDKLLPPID
p97 ATPase inh – inhibitors of human p97 ATPase, primary screen, biochemical; recombinant p97 ATPase, Kinase-Glo ATP luminescence, 3 h; inhibition, % at 8 µM; 0.42% of 220,000 active; AID 1481, 2009; in the data active = inhibition above about 15%;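 also: 0% = DMSO vehicle and 100% = wells lacking enzyme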
Rin1 Abl inh – inhibitors of Rin1-Abl protein binding, primary screen, biochemical, TR-FRET; inhibition, % at 7.35 µM; 0.4% of 360,000 active; AID 588664, 2011; in the data active = inhibition above about 5%, passing the limit was not always enough
PREPL inhibitor – PREPL enzyme inhibitors, primary screen, biochemical, fluorescence polarization; Prolyl endopeptidase-like (Homo sapiens), Q4J6C6; recombinant PREPL, fluorescence polarization activity-based probe; inhibition, % at 5.96 µM; 0.68% of 320,000 active; AID 2751, 2010; in the data active = inhibition above about 43%;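 also: 0% = enzyme with DMSO and 100% = wells lacking enzyme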
Hck-Nef inh – inhibitors of Nef-activated human Hck kinase, primary screen, biochemical, Z-Lyte FRET, 384-well, Hck-YEEI. 0.68% of 220,000 active. inhibition, % at 20 µM. AID 463187, 2010. Recombinant Hck-YEEI plus Nef, Z-Lyte FRET kinase assay. Tyrosine-protein kinase HCK (Homo sapiens), P08631;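 active = Hck-Nef kinase inhibition above about 50%, limit read from the data; inactive = inhibition below that limit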;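 also: 0% = DMSO with Hck plus Nef and 100% = Hck alone without Nef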
Hck Nef conf – retest of Hck:Nef kinase inhibitor hits, confirmation, biochemical, Z-Lyte FRET, 384-well, p-Tyr peptide counterscreen; calls only at 10 µM; Recombinant Hck-YEEI:Nef, Z-Lyte FRET kinase assay; 28% of 1,300 active; shares compounds with Hck-Nef inh;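 active = average inhibition of at least 50%, with Z-scores no higher than 3 in both the phospho-tyrosine peptide and fluorescence counterscreens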
* marks the source's active call; other numbers are inactive results; i = inactive; . = not tested or not shown; + = active, no number. Only some compounds are listed: those with a hit (about 1.7% of all), similar ones and a draw of the others.

SMILES | LYPLA2 inh | LYPLA1 counter | p97 ATPase inh | Rin1 Abl inh | PREPL inhibitor | Hck-Nef inh | Hck Nef conf
O=C(NC1CCCC1)C(c1ccccn1)N(Cc1ccccc1F)C(=O)c1csnn1 (stereo not given) | 0 | 3 | . | 4 | -3 | . | .
Cc1cc(C)n2nc(SCC(=O)N(CCC#N)c3ccccc3F)nc2n1 | -3 | -1 | . | 4 | 8 | . | .
O=C(COC(=O)C1=Cc2ccccc2OC1)NCc1ccc(F)cc1 | . | . | . | -1 | . | . | .
COc1ccc2cc([C@H](C)C(=O)N(C)Cc3ccccc3N3CCCC3)ccc2c1 | -9 | -5 | . | 7 | 17 | . | .
CC(C)C[C@@H](CN1CCC[C@@H]1CN1C(=O)C(=O)NC[C@@H]1Cc1ccccc1)N1C[C@H](Cc2ccccc2)N(CC2CCCCCC2)C(=O)C1=O | . | . | . | -6 | . | . | .
CN=C(C[N+](=O)[O-])NCCSCc1ccc(CN(C)C)o1 | . | . | . | -3 | 21 | . | .
CCOC(=O)C1=C(CS(=O)(=O)c2ccccc2)NC(=O)NC1c1ccc(OC)c(OC)c1 (stereo not given) | -1 | 0 | 2 | -3 | 7 | 8 | .
COc1ccc2occ(C(=O)c3coc4ccc(O)c(CN(C)C)c34)c2c1 | 9 | 0 | -1 | -2 | 35 | 2 | .
Cc1cc(C(=O)NC2CCCc3c2cnn3-c2cccc(C)c2C)n(C)n1 (stereo not given) | 2 | 1 | . | 0 | 0 | . | .
Cc1nc2c(ccc3nc(NC(=O)C4CC4)sc32)s1 | 2 | 2 | 5 | 2 | -1 | 54* | i
CCOc1ccc(C(=O)Nc2ccc(-c3nc4ccccc4[nH]3)cc2)cc1[N+](=O)[O-] | -15 | -13 | -1 | -2 | -5 | 78* | +
Cc1cccc(-n2cnc(C(=O)N/N=C\c3ccc(Br)cc3)c2)n1 | 6 | 2 | 4 | -4 | -4 | 80* | i
Nc1cc([N+](=O)[O-])ccc1Nc1ccccc1 | 12 | 4 | 2 | -2 | 24 | 82* | i
COc1cccc(NC(=O)CCNC(=O)C2CCN(S(=O)(=O)c3ccc(F)cc3)CC2)c1 | 4 | -2 | . | 2 | -7 | . | .
CC(=O)Oc1ccc2ccc(=O)oc2c1 | -8 | -4 | 6 | -1 | 11 | 122* | .
COc1cc(-c2cc(=O)c3c(O)cc(O)cc3o2)ccc1O | -2 | -1 | 3 | -3 | 2 | 54* | i
Cc1ccc(C)c(NC(=O)CCC(=O)NN=C2CCCC2)c1 | . | . | . | 1 | . | . | .
CN(C)c1ncc(C2=C(Cl)C(=O)C(N3CCCC3)=C(Cl)C2=O)s1 | 0 | -3 | 10 | 11* | 17 | 0 | .
NNC(=O)CNC(c1ccccc1)c1cc(Br)ccc1NC(=O)CCN1CCOCC1 (stereo not given) | -3 | -12 | 19* | -1 | 26 | -1 | .
CCCn1c(NC(=O)c2cccc(S(=O)(=O)N3CCCC3)c2)nc2ccccc21 | -18 | -6 | 4 | -5 | -4 | 52* | +
CCN(Cc1ccc(Br)s1)C(=O)CSc1nnc(C2CC2)n1C1CC1 | . | . | . | 3 | . | . | .
COc1ccc(CNS(=O)(=O)CCNCCc2ccccc2)cc1 | . | . | . | -2 | . | . | .
CC(=O)Nc1ccc(/C=C/c2nc(-c3ccccc3O)n[nH]2)cc1 | -27 | -20 | . | -1 | 7 | . | .
O=C(Cc1ccsc1)NCC(=O)Nc1ccc(F)c(F)c1 | 8 | 4 | . | 4 | 5 | . | .
CC(=O)N=c1c(C#N)cc2c(=O)n3cccc(C)c3nc2n1Cc1ccco1 | -2 | 1 | 9 | -3 | -8 | 165* | i
SMILES | LYPLA2 inh | LYPLA1 counter | p97 ATPase inh | Rin1 Abl inh | PREPL inhibitor | Hck-Nef inh | Hck Nef conf
CCN1CCCc2cc(CN(CCN3CCOCC3)C(=S)Nc3cc(F)cc(F)c3)ccc21 | 5 | 0 | 2 | -5 | -2 | 55* | i
O=C(Nc1ccc2c(c1)OCCO2)c1cc(-c2ccccn2)nc2ccc(Br)cc12 | -1 | -4 | 7 | -2 | 1 | 78* | i
CCN1CCCc2cc(CN(CCN3CCOCC3)C(=S)Nc3ccc(OC)cc3)ccc21 | 4 | 1 | 1 | 2 | 12 | 54* | i
Cc1ccc(S(=O)(=O)N2CCN(C(=O)CN3C(=O)NC(C)(c4ccc5ccccc5c4)C3=O)CC2)cc1 (stereo not given) | . | . | . | -2 | . | . | .
CCN(CC)S(=O)(=O)c1ccc(C(=O)NCC2(N3CCOCC3)CCCCC2)cc1 | 1 | -2 | . | -2 | 14 | . | .
O=C(N=Nc1c(O)n(C2OC(=O)c3ccccc32)c2ccccc12)c1ccco1 (stereo not given) | 4 | 0 | -2 | . | -7 | 65* | i
OC[C@@H]1CN(Cc2ccc(-c3ccccc3)cc2)C[C@H](n2cnc3c(Nc4ccccc4)ncnc32)O1 | . | . | . | 2 | . | . | .
NC(=O)c1ccsc1NC(=O)C1CC1 | 0 | 1 | . | 0 | 1 | 75* | +
CCCc1nc(SCC(=O)NNC(=O)C2CCCCC2)c2ccccc2n1 | 3 | 2 | 2 | -18 | -7 | 75* | i
Cc1ccc(N/N=C/c2c(C)c(C#N)c(=O)n(C)c2O)cc1C | . | . | 3 | 2 | . | 77* | i
COCCNc1cc(C)c(C#N)c2nc3ccccc3n12 | 2 | -1 | 3 | -5 | 3 | 70* | .
COc1ccc(C(=O)N/C(=C\c2ccccc2)C(=O)NC(CC(C)C)C(=O)O)cc1 (stereo not given) | -7 | -5 | 5 | 3 | -1 | 60* | i
CCc1nc2ccc(C(=O)N3CCCC(C(N)=O)C3)cn2c1N(C=O)CC (stereo not given) | . | . | . | 0 | . | . | .
Cn1cc(/C=C(\C#N)C(=O)Nc2cccc([N+](=O)[O-])c2)c2ccccc21 | 6 | 4 | -7 | 2 | 12 | 62* | i
COc1c(O)cc2c(c1O)[C@@H]1O[C@H](CO)[C@@H](O)[C@H](O)[C@H]1OC2=O | -6 | -4 | . | 4 | 0 | . | .
C[C@H](NC(=O)OC(C)(C)C)c1nnc(SCC(=O)Nc2cccc(Cl)c2)o1 | -1 | -3 | . | 2 | -23 | . | .
CCOC(=O)N1CCN(S(=O)(=O)c2ccc(F)c(C(=O)Nc3cc(C)cc(C)c3)c2)CC1 | 5 | -2 | 3 | 2 | 8 | -8 | .
CCOC(=O)C1=NOC(C(=O)NN(C)c2ncc(C(F)(F)F)cc2Cl)C1 (stereo not given) | 7 | 3 | 5 | 4 | 5 | 60* | i
CC[C@@H](C)[C@@H]1CN([C@@H](CN2CCC[C@H]2CN2C(N)=NC[C@H]2CC(C)C)C(C)C)C(=N)N1CCCC1CCCC1 | . | . | . | -2 | 36 | . | .
CC/C=C/C(=O)N1CC2(CC(c3cccc(NC(=O)CC(c4ccccc4)c4ccccc4)c3)=NO2)C[C@@H]1C(N)=O (stereo not given in full) | -10 | -7 | . | 7 | -5 | 53* | i
CCOc1ccccc1-c1c2cc(O)c(=O)cc-2oc2cc(O)c(O)cc12 | . | . | 4 | 54* | . | 2 | .
CN(C/C=C/c1ccccc1)Cc1cccc2ccccc12 | 0 | -3 | . | 2 | -41 | . | .
